We go through five compounds from ChEMBL document CHEMBL2218924, “A broad activity screen in support of a chemogenomic map for kinase signalling research and drug discovery” (Biochem J, 2013).

Molecules are shown by their SMILES.

Usually residual activity stands for the signal under treatment as a percentage of the control signal.

For assay [1], the target named is T1, Muscle, skeletal receptor tyrosine-protein kinase (Homo sapiens) (UniProt O15146).
T1 sequence (whole entry): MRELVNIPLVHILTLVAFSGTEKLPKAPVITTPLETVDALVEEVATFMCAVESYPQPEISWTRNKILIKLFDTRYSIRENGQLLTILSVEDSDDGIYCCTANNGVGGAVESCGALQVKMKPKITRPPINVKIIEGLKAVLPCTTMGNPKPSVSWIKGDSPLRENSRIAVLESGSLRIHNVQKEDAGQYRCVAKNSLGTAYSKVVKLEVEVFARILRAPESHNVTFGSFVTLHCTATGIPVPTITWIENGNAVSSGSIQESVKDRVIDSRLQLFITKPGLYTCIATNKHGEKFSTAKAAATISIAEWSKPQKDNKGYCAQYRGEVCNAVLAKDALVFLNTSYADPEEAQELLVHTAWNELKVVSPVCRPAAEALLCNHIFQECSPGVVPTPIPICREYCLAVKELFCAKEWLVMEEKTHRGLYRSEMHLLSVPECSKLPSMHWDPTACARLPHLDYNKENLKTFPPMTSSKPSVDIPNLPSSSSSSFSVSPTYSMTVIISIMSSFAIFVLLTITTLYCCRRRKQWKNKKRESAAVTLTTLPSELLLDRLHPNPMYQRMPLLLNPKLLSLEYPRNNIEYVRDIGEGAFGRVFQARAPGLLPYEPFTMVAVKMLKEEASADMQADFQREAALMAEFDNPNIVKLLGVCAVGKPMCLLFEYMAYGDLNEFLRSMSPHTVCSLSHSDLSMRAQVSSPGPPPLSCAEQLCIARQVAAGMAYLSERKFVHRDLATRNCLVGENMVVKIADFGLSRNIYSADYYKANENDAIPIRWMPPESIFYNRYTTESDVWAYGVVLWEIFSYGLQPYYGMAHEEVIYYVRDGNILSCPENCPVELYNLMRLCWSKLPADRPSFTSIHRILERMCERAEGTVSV
Particulars: at 1 µM.

The target of assay [2] is T1, Muscle, skeletal receptor tyrosine-protein kinase (Homo sapiens). The settings on record: at 10 µM.
Assay [3] has as its target T2, Serine/threonine-protein kinase Nek11 (Homo sapiens) (UniProt Q8NG66).
T2 sequence (whole entry): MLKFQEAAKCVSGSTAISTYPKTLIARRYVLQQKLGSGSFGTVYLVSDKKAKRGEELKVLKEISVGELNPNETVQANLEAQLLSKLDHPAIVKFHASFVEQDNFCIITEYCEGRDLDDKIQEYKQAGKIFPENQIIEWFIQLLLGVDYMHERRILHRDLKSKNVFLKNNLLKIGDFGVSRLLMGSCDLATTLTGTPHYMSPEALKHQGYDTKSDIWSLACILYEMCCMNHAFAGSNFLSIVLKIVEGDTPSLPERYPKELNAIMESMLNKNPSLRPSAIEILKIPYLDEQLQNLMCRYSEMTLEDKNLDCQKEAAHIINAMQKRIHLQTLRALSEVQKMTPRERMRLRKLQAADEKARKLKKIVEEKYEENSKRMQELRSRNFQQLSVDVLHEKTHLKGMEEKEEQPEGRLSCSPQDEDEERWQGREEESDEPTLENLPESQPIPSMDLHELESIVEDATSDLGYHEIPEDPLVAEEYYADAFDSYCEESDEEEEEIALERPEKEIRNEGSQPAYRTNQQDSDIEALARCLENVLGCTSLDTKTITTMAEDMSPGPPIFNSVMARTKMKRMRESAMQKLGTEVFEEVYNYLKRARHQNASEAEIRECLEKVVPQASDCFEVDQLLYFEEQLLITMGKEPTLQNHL
The settings on record: at 1 µM.

Assay [4] concerns the target T2, Serine/threonine-protein kinase Nek11 (Homo sapiens). Particulars: at 10 µM.
The target of assay [5] is T3, Serine/threonine-protein kinase Nek2 (Homo sapiens) (UniProt P51955).
T3 sequence (whole entry): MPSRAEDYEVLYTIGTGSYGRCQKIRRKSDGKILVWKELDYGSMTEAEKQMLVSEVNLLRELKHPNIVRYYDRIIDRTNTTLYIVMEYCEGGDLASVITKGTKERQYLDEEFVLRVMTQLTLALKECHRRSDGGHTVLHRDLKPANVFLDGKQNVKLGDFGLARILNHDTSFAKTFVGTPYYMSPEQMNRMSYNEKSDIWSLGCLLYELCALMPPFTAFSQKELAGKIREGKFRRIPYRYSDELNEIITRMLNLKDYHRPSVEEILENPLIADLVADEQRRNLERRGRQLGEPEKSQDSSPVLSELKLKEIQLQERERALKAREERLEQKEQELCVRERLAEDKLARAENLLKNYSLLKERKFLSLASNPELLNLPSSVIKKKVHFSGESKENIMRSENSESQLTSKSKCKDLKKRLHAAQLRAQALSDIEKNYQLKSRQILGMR
Particulars: at 1 µM.

Assay [6] deals with T3, Serine/threonine-protein kinase Nek2 (Homo sapiens). Particulars: at 10 µM.
For assay [7], the target named is T4, Serine/threonine-protein kinase Nek3 (Homo sapiens) (UniProt P51956).
T4 sequence (whole entry): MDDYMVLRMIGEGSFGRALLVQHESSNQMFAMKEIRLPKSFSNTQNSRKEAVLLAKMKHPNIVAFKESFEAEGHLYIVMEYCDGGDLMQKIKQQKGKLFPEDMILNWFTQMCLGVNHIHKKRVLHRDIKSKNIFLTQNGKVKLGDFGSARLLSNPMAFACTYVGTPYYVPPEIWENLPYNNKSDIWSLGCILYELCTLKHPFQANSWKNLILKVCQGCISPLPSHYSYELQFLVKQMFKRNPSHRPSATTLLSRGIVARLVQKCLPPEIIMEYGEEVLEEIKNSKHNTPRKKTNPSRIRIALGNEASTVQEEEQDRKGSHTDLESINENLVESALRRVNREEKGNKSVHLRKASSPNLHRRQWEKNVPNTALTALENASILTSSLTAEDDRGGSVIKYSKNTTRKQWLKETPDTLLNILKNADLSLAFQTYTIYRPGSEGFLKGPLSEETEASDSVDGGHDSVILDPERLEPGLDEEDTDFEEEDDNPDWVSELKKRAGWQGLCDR
The settings on record: at 1 µM.

Assay [8] has as its target T4, Serine/threonine-protein kinase Nek3 (Homo sapiens). Particulars: at 10 µM.
Assay [9] concerns the target Serine/threonine-protein kinase tousled-like 2 (Homo sapiens) (UniProt Q86UE8). The settings on record: at 1 µM.
Assay [10] has the same target. Particulars: at 10 µM.
Assay [11] concerns the target T5, Testis-specific serine/threonine-protein kinase 1 (Homo sapiens) (UniProt Q9BXA7).
T5 sequence (whole entry): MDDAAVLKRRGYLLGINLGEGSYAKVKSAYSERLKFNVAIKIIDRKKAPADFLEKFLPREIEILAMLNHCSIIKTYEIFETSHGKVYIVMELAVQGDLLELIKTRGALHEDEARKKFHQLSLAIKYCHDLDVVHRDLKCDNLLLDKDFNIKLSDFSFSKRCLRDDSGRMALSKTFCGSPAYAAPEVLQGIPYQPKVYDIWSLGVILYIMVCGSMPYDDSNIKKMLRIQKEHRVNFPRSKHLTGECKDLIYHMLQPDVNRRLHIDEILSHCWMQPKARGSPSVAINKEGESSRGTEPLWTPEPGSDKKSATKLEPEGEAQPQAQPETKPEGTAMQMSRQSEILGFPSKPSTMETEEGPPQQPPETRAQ
Particulars: at 1 µM.

Assay [12] has as its target T5, Testis-specific serine/threonine-protein kinase 1 (Homo sapiens). The settings on record: at 10 µM.
For assay [13], the target named is T6, Testis-specific serine/threonine-protein kinase 2 (Homo sapiens) (UniProt Q96PF2).
T6 sequence (whole entry): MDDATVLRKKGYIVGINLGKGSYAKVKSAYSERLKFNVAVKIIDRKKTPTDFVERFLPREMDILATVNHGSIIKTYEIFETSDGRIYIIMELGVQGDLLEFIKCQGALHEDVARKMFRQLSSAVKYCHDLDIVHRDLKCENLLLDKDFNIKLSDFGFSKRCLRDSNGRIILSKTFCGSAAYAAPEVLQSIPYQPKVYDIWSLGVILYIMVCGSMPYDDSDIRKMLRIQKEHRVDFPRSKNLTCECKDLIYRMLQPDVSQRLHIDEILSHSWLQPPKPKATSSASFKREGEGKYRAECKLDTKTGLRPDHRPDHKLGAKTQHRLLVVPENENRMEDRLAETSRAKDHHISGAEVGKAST
Particulars: at 10 µM.

In assay [14] the target is T7, Tyrosine-protein kinase Tec (Homo sapiens) (UniProt P42680).
T7 sequence (whole entry): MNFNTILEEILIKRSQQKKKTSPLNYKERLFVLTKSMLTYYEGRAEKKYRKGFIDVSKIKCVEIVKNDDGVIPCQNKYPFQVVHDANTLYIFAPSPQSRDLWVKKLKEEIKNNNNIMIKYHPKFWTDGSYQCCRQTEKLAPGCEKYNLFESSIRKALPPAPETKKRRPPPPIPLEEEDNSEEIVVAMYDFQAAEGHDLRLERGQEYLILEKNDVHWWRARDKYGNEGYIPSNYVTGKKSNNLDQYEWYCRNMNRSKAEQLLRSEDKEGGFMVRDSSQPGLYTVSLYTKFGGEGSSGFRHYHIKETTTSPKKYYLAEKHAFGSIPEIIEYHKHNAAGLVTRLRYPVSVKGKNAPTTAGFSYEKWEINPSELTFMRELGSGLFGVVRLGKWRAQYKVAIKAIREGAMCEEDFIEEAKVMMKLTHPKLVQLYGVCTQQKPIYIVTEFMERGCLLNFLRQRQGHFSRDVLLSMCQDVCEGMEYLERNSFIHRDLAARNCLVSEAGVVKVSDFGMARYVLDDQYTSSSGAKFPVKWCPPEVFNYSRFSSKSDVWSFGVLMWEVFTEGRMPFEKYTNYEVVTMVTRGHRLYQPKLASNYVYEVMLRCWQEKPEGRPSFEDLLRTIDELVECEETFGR
Particulars: at 1 µM.

In assay [15] the target is T7, Tyrosine-protein kinase Tec (Homo sapiens). The settings on record: at 10 µM.
The target of assay [16] is Angiopoietin-1 receptor (Homo sapiens) (UniProt Q02763). The settings on record: at 1 µM.
For assay [17] the target is unchanged. The settings on record: at 10 µM.
Assay [18] concerns the target High affinity nerve growth factor receptor (Homo sapiens) (UniProt P04629). Particulars: at 1 µM.
Assay [19] shares this target. The settings on record: at 10 µM.
Assay [20] deals with BDNF/NT-3 growth factors receptor (Homo sapiens) (UniProt Q16620). The settings on record: at 1 µM.
Chain of BDNF/NT-3 growth factors receptor (Homo sapiens) (Q16620 32-822 limits assumed): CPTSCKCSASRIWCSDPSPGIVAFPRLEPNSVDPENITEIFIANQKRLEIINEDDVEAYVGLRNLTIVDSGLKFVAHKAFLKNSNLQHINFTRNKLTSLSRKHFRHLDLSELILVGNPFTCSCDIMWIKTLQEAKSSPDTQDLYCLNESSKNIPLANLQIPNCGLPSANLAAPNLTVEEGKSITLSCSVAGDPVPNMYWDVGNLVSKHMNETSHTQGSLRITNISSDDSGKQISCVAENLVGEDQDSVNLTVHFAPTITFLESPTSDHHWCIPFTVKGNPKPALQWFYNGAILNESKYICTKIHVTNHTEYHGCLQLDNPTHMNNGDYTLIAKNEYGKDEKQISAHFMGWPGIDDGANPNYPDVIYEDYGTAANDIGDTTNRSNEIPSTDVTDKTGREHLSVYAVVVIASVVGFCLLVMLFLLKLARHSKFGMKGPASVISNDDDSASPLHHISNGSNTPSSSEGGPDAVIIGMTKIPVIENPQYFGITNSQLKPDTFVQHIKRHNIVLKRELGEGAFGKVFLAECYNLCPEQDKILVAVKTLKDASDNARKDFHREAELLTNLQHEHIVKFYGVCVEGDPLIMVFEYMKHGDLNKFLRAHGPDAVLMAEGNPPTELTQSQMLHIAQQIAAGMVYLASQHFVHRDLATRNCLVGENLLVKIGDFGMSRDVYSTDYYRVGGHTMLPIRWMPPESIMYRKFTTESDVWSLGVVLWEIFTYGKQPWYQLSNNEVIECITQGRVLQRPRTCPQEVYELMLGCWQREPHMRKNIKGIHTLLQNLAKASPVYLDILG

Chain of Serine/threonine-protein kinase tousled-like 2 (Homo sapiens) (Q86UE8 whole entry, looked up): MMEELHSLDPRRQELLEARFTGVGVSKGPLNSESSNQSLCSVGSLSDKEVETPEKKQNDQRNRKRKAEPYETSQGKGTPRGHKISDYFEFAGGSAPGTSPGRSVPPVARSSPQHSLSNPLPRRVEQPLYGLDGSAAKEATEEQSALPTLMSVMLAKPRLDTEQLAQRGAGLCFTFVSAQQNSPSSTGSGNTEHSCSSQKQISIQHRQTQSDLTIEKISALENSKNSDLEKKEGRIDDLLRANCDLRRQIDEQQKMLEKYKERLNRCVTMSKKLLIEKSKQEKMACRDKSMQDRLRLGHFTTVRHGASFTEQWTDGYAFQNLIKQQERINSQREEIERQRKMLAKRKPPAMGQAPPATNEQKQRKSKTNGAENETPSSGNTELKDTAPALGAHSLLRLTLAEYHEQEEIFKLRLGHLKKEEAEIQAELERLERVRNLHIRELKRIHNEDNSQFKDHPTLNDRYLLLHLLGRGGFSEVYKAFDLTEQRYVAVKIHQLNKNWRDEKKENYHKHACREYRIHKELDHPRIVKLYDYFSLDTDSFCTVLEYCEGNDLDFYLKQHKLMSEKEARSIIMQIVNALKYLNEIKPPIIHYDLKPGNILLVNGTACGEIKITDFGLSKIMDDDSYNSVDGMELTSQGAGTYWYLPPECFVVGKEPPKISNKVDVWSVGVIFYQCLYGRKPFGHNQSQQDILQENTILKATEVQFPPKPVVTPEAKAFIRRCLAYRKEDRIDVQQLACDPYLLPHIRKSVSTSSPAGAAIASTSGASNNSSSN
Chain of High affinity nerve growth factor receptor (Homo sapiens) (P04629 33-796 limits assumed): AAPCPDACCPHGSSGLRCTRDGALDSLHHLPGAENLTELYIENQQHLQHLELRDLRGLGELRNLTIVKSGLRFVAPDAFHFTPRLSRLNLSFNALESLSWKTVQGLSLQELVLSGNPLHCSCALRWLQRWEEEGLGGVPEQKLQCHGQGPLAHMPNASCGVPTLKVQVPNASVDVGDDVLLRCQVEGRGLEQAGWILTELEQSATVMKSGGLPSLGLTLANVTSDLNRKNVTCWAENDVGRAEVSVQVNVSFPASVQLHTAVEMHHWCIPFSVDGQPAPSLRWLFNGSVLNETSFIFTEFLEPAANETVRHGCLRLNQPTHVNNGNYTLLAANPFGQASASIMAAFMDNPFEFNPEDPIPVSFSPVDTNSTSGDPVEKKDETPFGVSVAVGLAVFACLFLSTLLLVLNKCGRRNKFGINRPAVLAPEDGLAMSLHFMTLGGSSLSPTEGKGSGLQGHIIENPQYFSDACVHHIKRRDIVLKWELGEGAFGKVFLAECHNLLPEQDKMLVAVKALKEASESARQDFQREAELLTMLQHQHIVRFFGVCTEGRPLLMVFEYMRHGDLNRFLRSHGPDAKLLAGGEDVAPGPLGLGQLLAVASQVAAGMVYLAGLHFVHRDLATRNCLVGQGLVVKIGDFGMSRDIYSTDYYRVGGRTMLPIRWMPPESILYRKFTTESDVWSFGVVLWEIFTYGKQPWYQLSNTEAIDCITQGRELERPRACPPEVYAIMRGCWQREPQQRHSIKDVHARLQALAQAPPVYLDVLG
Chain of Angiopoietin-1 receptor (Homo sapiens) (Q02763 whole entry): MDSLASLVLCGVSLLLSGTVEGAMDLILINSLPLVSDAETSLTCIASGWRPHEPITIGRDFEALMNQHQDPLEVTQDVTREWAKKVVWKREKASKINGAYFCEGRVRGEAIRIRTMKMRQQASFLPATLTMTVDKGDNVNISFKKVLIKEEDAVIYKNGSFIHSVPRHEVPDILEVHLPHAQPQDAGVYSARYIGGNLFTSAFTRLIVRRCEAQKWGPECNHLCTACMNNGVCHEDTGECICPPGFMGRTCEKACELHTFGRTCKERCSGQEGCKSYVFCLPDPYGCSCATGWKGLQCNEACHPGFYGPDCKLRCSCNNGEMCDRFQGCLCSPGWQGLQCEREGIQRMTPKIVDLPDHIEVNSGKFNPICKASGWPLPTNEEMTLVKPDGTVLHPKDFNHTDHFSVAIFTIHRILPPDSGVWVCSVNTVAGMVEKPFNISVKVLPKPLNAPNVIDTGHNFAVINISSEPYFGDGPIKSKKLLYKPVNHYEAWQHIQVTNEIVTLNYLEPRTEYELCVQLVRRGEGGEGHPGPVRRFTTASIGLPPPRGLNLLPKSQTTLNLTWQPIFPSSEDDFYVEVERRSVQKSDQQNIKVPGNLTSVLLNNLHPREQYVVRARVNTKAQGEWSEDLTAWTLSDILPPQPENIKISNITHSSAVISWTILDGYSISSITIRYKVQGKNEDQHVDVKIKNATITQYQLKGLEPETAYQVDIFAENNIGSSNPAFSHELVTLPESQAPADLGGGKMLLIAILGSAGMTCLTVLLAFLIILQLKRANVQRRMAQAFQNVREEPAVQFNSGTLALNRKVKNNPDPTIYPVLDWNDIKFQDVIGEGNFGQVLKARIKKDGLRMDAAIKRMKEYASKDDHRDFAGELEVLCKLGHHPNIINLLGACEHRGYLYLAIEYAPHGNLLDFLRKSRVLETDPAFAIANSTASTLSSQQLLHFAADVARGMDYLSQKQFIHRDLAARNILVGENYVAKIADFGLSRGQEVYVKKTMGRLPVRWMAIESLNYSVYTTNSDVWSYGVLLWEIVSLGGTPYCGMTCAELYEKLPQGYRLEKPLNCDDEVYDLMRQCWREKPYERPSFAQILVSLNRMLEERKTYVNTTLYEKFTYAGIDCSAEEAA

As for `CC(C)n1cnc2c(NCc3ccccc3)nc(NCCCO)nc21`, the residual activity in assay [1] worked out at 82%; in assay [2], 86%; in [3], 57%; in assay [4], 72%; in [5], 96%; in assay [6] it was 82%. Also, the residual activity in [7] was 85%; in [8], 99%; in assay [9], 96%; in assay [10] it was 89%; in [11] it was 90%; in assay [12], 89%. The residual activity was 81% in [13]; 90% in assay [14]; 89% in assay [15]; 104% in assay [16]; 87% in assay [17]; 93% in [18]. Further, the residual activity in assay [19] came out at 94%; in [20], 88%.

Turning to `COc1cccc(-c2cc(=O)c3ccccc3o2)c1N`, the residual activity in assay [1] stood at 104%; in [2] it was 97%; in [3] it was 64%; in [4] it was 78%; in assay [5], 98%; in assay [6] it was 102%. In addition, the residual activity in [7] is 93%; in assay [8], 101%; in [9], 98%; in assay [10] it was 101%; in [11] it was 103%; in [12] it was 89%. Moreover, the residual activity is 86% in assay [13]; 87% in [14]; 91% in assay [15]; 108% in assay [16]; 106% in assay [17]; 99% in assay [18]. Besides, the residual activity turned out to be 92% in [19] and 105% in assay [20].

Turning to `NC(=O)c1ccc2[nH]c(-c3ccc(Oc4ccc(Cl)cc4)cc3)nc2c1`, the residual activity amounted to 84% in [1]; 63% in assay [2]; 54% in assay [3]; 33% in assay [4]; 82% in assay [5]; 82% in assay [6]. Besides, the residual activity in assay [7] stood at 75%; in assay [8], 91%; in assay [9], 86%; in assay [10], 82%; in [11], 101%; in assay [12], 80%. The residual activity in assay [13] stood at 95%; in assay [14], 106%; in assay [15], 92%; in assay [16], 109%; in assay [17], 131%; in [18] it was 78%. Moreover, the residual activity worked out at 54% in [19] and 103% in assay [20].

Turning to `O=Nc1c(-c2c(O)[nH]c3ccccc23)[nH]c2ccccc12`, the residual activity in assay [1] stood at 58%; in [2] it was 5%; in assay [3], 70%; in [4], 18%; in [5], 93%; in assay [6], 83%. Moreover, the residual activity in [7] turned out to be 86%; in assay [8], 94%; in assay [9], 60%; in assay [10] it was 14%; in [11], 78%; in assay [12], 53%. Besides, the residual activity in [13] was found to be 78%; in [14], 64%; in assay [15], 22%; in [16], 103%; in assay [17], 41%; in assay [18], 0%. Besides, the residual activity in [19] and in assay [20] was 0% in each case.

On to `O=C(Nc1cccc(Nc2nccc(Nc3cccc(C(F)(F)F)c3)n2)c1)C1CC1`, for which the residual activity in assay [1] is 88%; in assay [2], 3%; in [3] it was 90%; in [4], 80%; in assay [5], 94%; in assay [6], 101%. Also, the residual activity came out at 88% in assay [7]; 33% in [8]; 109% in assay [9]; 93% in [10]; 94% in [11]; 64% in [12]. Also, the residual activity in [13] was 78%; in assay [14] it was 78%; in assay [15], 9%; in assay [16], 136%; in [17], 70%; in assay [18], 18%. Moreover, the values for the residual activity in [19] and in assay [20] were 1% and 44%, respectively.
